Molecules are shown by their SMILES.

The inhibition is the percentage by which the read-out fell short of the control. A higher inhibition goes with strong suppression.

The target of this assay is Angiopoietin-1 receptor (Homo sapiens) (UniProt Q02763). The settings on record: at 0.1 µM.
Angiopoietin-1 receptor (Homo sapiens), sequence (Q02763 whole entry): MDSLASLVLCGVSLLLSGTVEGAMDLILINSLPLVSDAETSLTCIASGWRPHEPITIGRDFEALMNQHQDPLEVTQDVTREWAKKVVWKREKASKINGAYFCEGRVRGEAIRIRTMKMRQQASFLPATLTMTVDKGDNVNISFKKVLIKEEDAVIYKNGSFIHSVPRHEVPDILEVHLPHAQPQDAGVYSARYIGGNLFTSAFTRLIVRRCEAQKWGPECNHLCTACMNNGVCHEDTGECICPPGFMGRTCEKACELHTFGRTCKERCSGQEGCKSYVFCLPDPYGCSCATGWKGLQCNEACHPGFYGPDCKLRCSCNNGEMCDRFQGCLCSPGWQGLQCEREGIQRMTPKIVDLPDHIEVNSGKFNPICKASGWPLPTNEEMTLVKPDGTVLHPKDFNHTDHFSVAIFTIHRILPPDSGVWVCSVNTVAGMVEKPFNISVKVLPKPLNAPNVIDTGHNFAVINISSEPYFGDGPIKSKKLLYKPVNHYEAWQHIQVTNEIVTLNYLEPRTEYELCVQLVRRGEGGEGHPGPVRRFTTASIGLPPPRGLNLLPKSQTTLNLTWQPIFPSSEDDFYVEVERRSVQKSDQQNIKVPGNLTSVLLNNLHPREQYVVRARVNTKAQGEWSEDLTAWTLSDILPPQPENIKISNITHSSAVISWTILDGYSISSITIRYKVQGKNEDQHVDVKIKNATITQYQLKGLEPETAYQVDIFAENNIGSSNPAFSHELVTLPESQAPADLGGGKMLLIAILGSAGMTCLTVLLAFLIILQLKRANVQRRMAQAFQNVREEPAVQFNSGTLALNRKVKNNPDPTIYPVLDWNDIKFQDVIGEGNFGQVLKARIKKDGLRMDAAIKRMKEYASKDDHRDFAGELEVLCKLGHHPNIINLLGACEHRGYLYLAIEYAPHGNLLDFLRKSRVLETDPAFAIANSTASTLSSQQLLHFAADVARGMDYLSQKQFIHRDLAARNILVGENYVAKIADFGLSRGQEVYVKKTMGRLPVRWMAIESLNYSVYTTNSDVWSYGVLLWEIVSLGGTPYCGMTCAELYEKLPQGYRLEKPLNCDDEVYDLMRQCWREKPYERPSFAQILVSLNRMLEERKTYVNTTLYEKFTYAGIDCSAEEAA
The molecule `CCS(=O)(=O)c1ccc(OC)c(Nc2ncc(-c3cccc(OC)c3)o2)c1` yielded an inhibition of 3.35%.
For `Cc1ccc2c(-c3ccnc(Nc4cccc(C(F)(F)F)c4)n3)c(-c3ccccc3)nn2n1` the value was 3.55%; for `CN(C)C(=O)O[C@H]1CN[C@H](C#Cc2cc3ncnc(Nc4ccc(OCc5cccc(F)c5)c(Cl)c4)c3s2)C1`, 2.98%.
As for `COc1cccc(-n2nc(C)c3c(N/N=C(\C)c4ccncc4)ncnc32)c1`, the inhibition was 0.73%.
The same measure for `CCn1c(-c2nonc2N)nc2ccc(F)cc21`: 2.7%; for `Cc1cc(Cl)cc2c1NC(=O)C2=NNc1ccc(S(N)(=O)=O)cc1`: 2.08%; for `CN1CCN(C(=O)c2ccc(NC(=O)Nc3ccc(N(C)c4ccnc(Nc5ccc(CS(C)(=O)=O)cc5)n4)cc3)cc2)CC1`: 33.2%.
In the case of `C[C@@H](Oc1cc(-n2cnc3ccc(OCC4CCN(C)CC4)cc32)sc1C(N)=O)c1ccccc1C(F)(F)F`, the inhibition turned out to be 5.78%.
Molecule `Cc1nc(-c2ccccc2)n2nc(NCCCN3CCOCC3)ncc12` displayed an inhibition of 4.19%.
As for `CN(C)C(=O)O[C@@H]1CN[C@@H](C#Cc2cc3ncnc(Nc4ccc(OCc5cccc(F)c5)c(Cl)c4)c3s2)C1`, the inhibition is 1.52%.
The same measure for `c1ccc(Nc2ncc(-c3ccccc3)o2)cc1`: 3.52%; for `COc1cccc(-n2ncc3c(N/N=C/c4ccc(S(C)(=O)=O)cc4)ncnc32)c1`: 7.64%; for `OCc1ccc(-c2nc(-c3ccccn3)c(-c3ccc4c(c3)OCO4)[nH]2)cc1`: 2.48%.
For `c1ccc(Cc2nc3ccc(Nc4ncnc5ccccc45)cc3[nH]2)cc1` the value was 2.5%; for `CC(C)c1ccc2c(c1)NC(=O)/C2=N/Nc1ccc(S(N)(=O)=O)cc1`, 1.55%.

Source of the values: ChEMBL document CHEMBL1961873, “Compounds: GSK PKIS; Assays: Nanosyn kinase panel” (2012).
